From PubChem BioAssay (Tox21)
Records with an inconclusive call do not appear. Calls of active or inactive are those of the source. Calls follow the shape of the dose curve; as a rule, active = well fitted curve in the direction sought with a large enough effect in the repeat runs; inconclusive = weak or mixed curves; inactive = no such curve, though single readings can be large; an effect the other way counts as inactive or inconclusive.

Experiments:
[1] = qHTS RealTime-Glo MT Cell Viability Assay in HEK293 cells - 0 hour (AID 1224880); also: top concentration of the series differs between compounds; nearly all actives have a fitted effect of over 45% in size
Procedure, shortened: (§1)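 Viable HEK293 cells reduce a cell-permeant prosubstrate; the product diffuses out and is consumed by NanoLuc in the medium to give light. Compounds went in after a 5 h incubation and plates were read over the treatment course.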

[2] = A CellTox Green Cytotoxicity Assay to monitor cytotoxicity in HEK293 cells - 32 hour (AID 1224881); also: nearly all actives have a fitted effect of over 40% in size
Procedure, shortened: (§2)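 Fluorescence intensity, read at 0, 8, 16, 24, 32 and 40 h of compound treatment, reflected dye binding to DNA of dead HEK293 cells; compounds (23 nL, DMSO) were added 5 h after plating cells with reagent.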

[3] = A CellTox Green Cytotoxicity Assay to monitor cytotoxicity in HepG2 cells - 0 hour (AID 1224882); also: nearly all actives have a fitted effect of over 35% in size
Procedure, shortened: (§3)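 Using 1536-well format, dye-containing HepG2 suspension was seeded, allowed 5 h at 37 C/5% CO2, dosed by pintool with compounds, positive and negative controls, and imaged for fluorescence across 40 h.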

[4] = A CellTox Green Cytotoxicity Assay to monitor cytotoxicity in HepG2 cells - 32 hour (AID 1224883); also: nearly all actives have a fitted effect of over 50% in size
Procedure, shortened: as §3

[5] = A CellTox Green Cytotoxicity Assay to monitor cytotoxicity in HEK293 cells - 8 hour (AID 1224884); also: nearly all actives have a fitted effect of over 35% in size
Procedure, shortened: as §2

[6] = qHTS RealTime-Glo MT Cell Viability Assay in HepG2 cells - 16 hour (AID 1224885); also: nearly all actives have a fitted effect of over 50% in size
Procedure, shortened: (§4)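 Real-time, nonlytic viability: 600 HepG2 cells/well mixed with NanoLuc enzyme plus prosubstrate; 5 h settle, compound (DMSO) added by pintool; luminescence monitored over 40 h at 37 C.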

[7] = qHTS RealTime-Glo MT Cell Viability Assay in HEK293 cells - 24 hour (AID 1224886); also: nearly all actives have a fitted effect of over 50% in size; also: potency is read from the fitted curve at half-maximal effect
Procedure, shortened: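 Cells + reagent dispensed (600 cells/well, HEK293) → 5 h at 37 C/5% CO2 → 23 nL compound in DMSO pinned → 40 h at 37 C → luminescence read at 0, 8, 16, 24, 32, 40 h.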

[8] = qHTS RealTime-Glo MT Cell Viability Assay in HEK293 cells - 8 hour (AID 1224887); also: nearly all actives have a fitted effect of over 50% in size; also: potency is read from the fitted curve at half-maximal effect
Procedure, shortened: as §1

[9] = A CellTox Green Cytotoxicity Assay to monitor cytotoxicity in HEK293 cells - 16 hour (AID 1224888); also: nearly all actives have a fitted effect of over 35% in size
Procedure, shortened: as §2

[10] = qHTS RealTime-Glo MT Cell Viability Assay in HepG2 cells - 0 hour (AID 1224889); also: nearly all actives have a fitted effect of over 50% in size
Procedure, shortened: as §4

Measured: Potency

C[C@H]1C[C@H](O)c2ccsc2S1(=O)=O
inactive: all assays above

C=C(C)C(=O)OCCOCCOC(=O)C(=C)C
not listed: [10]
inactive: all other assays above

CC/C=C1/OC(=O)c2ccccc21
not listed: [10]
inactive: all other assays above

O=C(/C=C/c1ccc(O)c(O)c1)O[C@@H]1C[C@@](OC(=O)/C=C/c2ccc(O)c(O)c2)(C(=O)O)C[C@@H](O)[C@@H]1O
inactive: all assays above

CCC=CC#N
inactive: all assays above

C/C=C/C=C/C=O
not listed: [10]
inactive: all other assays above

C=C/C(C)=C/C/C=C(\C)CCC=C(C)C
not listed: [10]
inactive: all other assays above

CC(O)c1ccccc1 (configuration not stated)
not listed: [10]
inactive: all other assays above

O=c1[nH]c2ccc(Cl)cc2o1
not listed: [10]
inactive: all other assays above

CN1CC(=O)N2[C@H](c3ccc4c(c3)OCO4)c3[nH]c4ccccc4c3C[C@@H]2C1=O
inactive: all assays above

CN1C(=O)OC(C)(C)C1=O
inactive: all assays above

CC(=O)OCC(=O)NCCCOc1cccc(CN2CCCCC2)c1
inactive: all assays above

Cc1[nH]cnc1CN1CCc2c(c3ccccc3n2C)C1=O
inactive: all assays above

Cc1ccc(Cl)c(Nc2ccccc2C(=O)O)c1Cl
inactive: all assays above

O=C(CCCN1CC=C(n2c(=O)[nH]c3ccccc32)CC1)c1ccc(F)cc1
active: [7] 10.7 µM | [8] 16.9 µM
not listed: [10]
inactive: all other assays above

NC(=O)c1ccncc1
inactive: all assays above

Cc1cccc(O)c1N
inactive: all assays above

Brc1cc(Br)c(Oc2cc(Br)c(Br)cc2Br)cc1Br
inactive: all assays above

Cc1ccccc1N=C(N)Nc1ccccc1C
inactive: all assays above

c1ccc2sc(SN(C3CCCCC3)C3CCCCC3)nc2c1
inactive: all assays above

O=C(Cn1ccnc1[N+](=O)[O-])NCCO
not listed: [10]
inactive: all other assays above

Cc1ccc(C(C)(C)O)cc1
inactive: all assays above

O=C(O)c1cccc(-c2noc(-c3ccccc3F)n2)c1
inactive: all assays above
